Compound activity: PubChem, several laboratories
CYP2C19 inhib = human CYP2C19 inhibition; 96,000 compounds, 21% hits; inhibition, % at 5 µM; CYP2C19 Supersomes, luciferin-H EGE luminescence, 30 min; AID 778; P33261;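 active means CYP2C19 inhibition above a set limit at 5 µM in the primary screen, cut at about 50% in these data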;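 further: plate controls were negative control wells for no effect and 2.5 mM tranylcypromine positive control for full effect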
CYP2C19 act = activators of human cytochrome P450 2C19 | P33261 | recombinant CYP2C19, luciferin-H EGE luminescence; hits give high values; 0 = fully inhibited enzyme, 1 = untreated enzyme | activation factor at 5 µM | 96,000 tested, under 10 active | AID 1025;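 active means activation factor of at least 2 at 5 µM in the primary screen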;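 further: 0 = wells with 2.5 mM tranylcypromine and 1 = vehicle-only wells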
CYP2C9 act = increases human cytochrome P450 2C9 activity; activation factor at 5 µM; P11712; recombinant CYP2C9, luciferin-H conversion, luminescence; hits give high values; factor 1 = untreated enzyme, 0 = blocked; AID 1024; 96,000 compounds, 1.4% hits;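 active means activation factor of 2 or more for CYP2C9 at a 5 µM dose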;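 further: 0 = sulfaphenazole-blocked wells and 1 = vehicle-only wells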
Target sequence (P11712 whole entry, looked up): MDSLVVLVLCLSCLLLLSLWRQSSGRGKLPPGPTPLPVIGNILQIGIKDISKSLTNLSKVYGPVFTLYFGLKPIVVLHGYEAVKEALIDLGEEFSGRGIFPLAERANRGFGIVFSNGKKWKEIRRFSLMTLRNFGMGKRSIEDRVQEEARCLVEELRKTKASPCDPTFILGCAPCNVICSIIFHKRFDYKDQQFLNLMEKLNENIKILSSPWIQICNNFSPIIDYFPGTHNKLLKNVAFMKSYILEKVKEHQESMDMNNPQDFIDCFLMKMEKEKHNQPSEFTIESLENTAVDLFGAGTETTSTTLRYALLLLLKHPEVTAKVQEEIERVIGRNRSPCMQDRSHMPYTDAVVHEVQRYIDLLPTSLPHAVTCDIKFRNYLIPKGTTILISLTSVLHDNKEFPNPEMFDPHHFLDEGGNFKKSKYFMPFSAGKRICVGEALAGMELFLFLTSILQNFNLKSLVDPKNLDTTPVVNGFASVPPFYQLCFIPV
CYP2C9 inhib = inhibitors of human CYP2C9; P11712; CYP2C9 Supersomes, luciferin-H conversion, luminescence; inhibition, % at 5 µM; 96,000 compounds, 20% hits; AID 777;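 active means blocking of liver enzyme CYP2C9 beyond about 50% at 5 µM, limit read from the data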
Cav3 T inh = human Cav3.2 channel inhibition, primary screen | O95180 | Cav3.2-expressing cells, Fluo-4 calcium fluorescence FDSS; hits give low values | B-score at 10 µM | 100,000 compounds, 4% hits;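 active means single-dose well whose peak fluorescence ratio is a statistical outlier from its plate by either plate-standardised score or position-corrected B-score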
Starred values were filed as active, the others as inactive. An excerpt weighted towards active compounds, which were near 27% of everything screened.

COc1ccc(NC(=S)NNC(=O)C(C)n2nc(C)c([N+](=O)[O-])c2C)cc1 (centres undefined) was read as CYP2C19 inhib -7, CYP2C19 act 1.1, CYP2C9 act 1, CYP2C9 inhib -2 and Cav3 T inh -0.46.
CCOC(=O)c1cccc(NS(=O)(=O)c2cnc[nH]2)c1 was read as CYP2C19 inhib 26, CYP2C19 act 0.7, CYP2C9 act 0.3, CYP2C9 inhib 74* and Cav3 T inh 0.37.
`CCOC(=O)c1sc(N(C)C)nc1-c1ccccc1` gave Cav3 T inh 0.27.
For CCNc1nc(NC(C)C)nc(Oc2ccc(OCCOc3ccc(C)cc3)nn2)n1 the results were CYP2C19 inhib 40, CYP2C19 act 0.6, CYP2C9 act 0.7, CYP2C9 inhib 28 and Cav3 T inh -0.75.
For COc1ccccc1Nc1nc(NCCCCO)nc(N2CCCC2)n1 the results were Cav3 T inh -0.37.
CC(C)(C)c1cc(C(=O)N2CCc3ccccc32)ccn1 was read as CYP2C19 inhib 72*, CYP2C19 act 0.3, CYP2C9 act 0.5, CYP2C9 inhib 53* and Cav3 T inh -0.44.
`CCC(=O)c1ccc(OCC(=O)Nc2nn3cnnc3s2)cc1` gave CYP2C19 inhib 29, CYP2C19 act 0.7, CYP2C9 act 0.2, CYP2C9 inhib 84* and Cav3 T inh -0.23.
`COc1ccc(-n2cnc3cc(NS(=O)(=O)c4ccccc4)ccc32)cc1` gave Cav3 T inh 1.2.
For CCCS(=O)(=O)c1c(S(=O)(=O)CCC)c2cnccn2c1C(=O)c1ccc(Cl)cc1 the results were CYP2C19 inhib 2, CYP2C19 act 1, CYP2C9 act 0.9, CYP2C9 inhib 6 and Cav3 T inh -0.45.
C=CCn1c(SCc2ccccc2)nnc1-c1cccnc1 was read as CYP2C19 inhib 36, CYP2C19 act 0.6, CYP2C9 act 1, CYP2C9 inhib -4 and Cav3 T inh 1.2.
For CCOc1ccc2nc(NS(=O)(=O)c3ccc(NC(C)=O)cc3)sc2c1 the results were CYP2C19 inhib 5, CYP2C19 act 1, CYP2C9 act 0.8, CYP2C9 inhib 15 and Cav3 T inh 0.073.
`C=CCNC(=O)c1onc(CSc2ccc(C)c(C)c2)c1C(=O)O` gave CYP2C19 inhib 94*, CYP2C19 act 0.1, CYP2C9 act 0.1, CYP2C9 inhib 88* and Cav3 T inh 0.023.
For COc1ccc(OCC(=O)N2CCN(c3nnc(-c4ccccc4)c4ccccc34)CC2)cc1 the results were CYP2C19 inhib 50*, CYP2C19 act 0.5, CYP2C9 act 0.6, CYP2C9 inhib 43 and Cav3 T inh -5.8*.
`CCOc1cc(C2NC(=O)NC(O)(C(F)(F)F)C2C(=O)c2ccc(OC)cc2)ccc1O` (centres undefined) gave CYP2C19 inhib 11, CYP2C19 act 0.9, CYP2C9 act 0.9, CYP2C9 inhib 8 and Cav3 T inh -0.66.
`CCC(=O)Nc1nnc(C(C)(C)C)s1` gave CYP2C19 inhib -1, CYP2C19 act 1, CYP2C9 act 1, CYP2C9 inhib -4 and Cav3 T inh 1.5.
`O=C1Cc2ccccc2C(=O)N1CCc1ccccc1` gave CYP2C19 inhib 52*, CYP2C19 act 0.5, CYP2C9 act 1, CYP2C9 inhib 2 and Cav3 T inh -1.8.
`Cc1cc(C)cc(NS(=O)(=O)c2cnc(Cl)c(Cl)c2)c1` gave CYP2C19 inhib 100*, CYP2C19 act 0, CYP2C9 act 0.1, CYP2C9 inhib 86* and Cav3 T inh -5.6*.
Screening COc1cccc(/C=N/n2nnnc2N)c1OCc1ccccc1Cl returned Cav3 T inh 0.22.
`C=CCOC(=O)C1=C(C)NC(=S)NC1/C=C/c1ccccc1` (centres undefined) gave CYP2C19 inhib 60*, CYP2C19 act 0.4, CYP2C9 act 0.4, CYP2C9 inhib 65* and Cav3 T inh -5.4.
Screening O=C(COC(=O)c1cnccn1)NCc1ccccc1 returned CYP2C19 inhib 2, CYP2C19 act 1, CYP2C9 act 1, CYP2C9 inhib -3 and Cav3 T inh -0.52.
O=C(NCCO)c1ccccc1O was read as CYP2C19 inhib -3, CYP2C19 act 1, CYP2C9 act 1.1, CYP2C9 inhib -10 and Cav3 T inh 0.0076.
O=C(COc1ccc(S(=O)(=O)NCc2ccccc2)cc1Cl)NCC1CCCO1 (centres undefined) was read as CYP2C19 inhib -1, CYP2C19 act 1, CYP2C9 act 0.2, CYP2C9 inhib 78* and Cav3 T inh -0.4.
`COc1cccc(CNC(=O)CCNC(=O)Cn2ccc3ccccc3c2=O)c1` gave CYP2C19 inhib 49, CYP2C19 act 0.5 and Cav3 T inh 0.065.
Screening CCOC(=O)c1cc(NC(=O)c2ccc(Cl)cc2)c(=O)n2c1oc1ccc(Cl)cc12 returned CYP2C19 inhib 0, CYP2C19 act 1, CYP2C9 act 1, CYP2C9 inhib 1 and Cav3 T inh 0.62.
`Cc1ccc(NC(=O)CSc2nnc(-c3cnccn3)n2-c2ccccc2)cc1` gave CYP2C19 inhib 8, CYP2C19 act 0.9, CYP2C9 act 1, CYP2C9 inhib -1 and Cav3 T inh 0.81.
For CCOC(=O)CSC1=NC(=O)/C(=C\c2ccc(Cl)cc2)S1 the results were CYP2C19 inhib 48, CYP2C19 act 0.5, CYP2C9 act 0.6, CYP2C9 inhib 38 and Cav3 T inh 0.3.
CNC(=S)N1N=C(c2ccc(Br)cc2)CC1c1ccc(Br)cc1 (centres undefined) was read as CYP2C19 inhib 98*, CYP2C19 act 0, CYP2C9 act 0.1, CYP2C9 inhib 95* and Cav3 T inh -6.7*.
For COCCn1c(SCCCC(=O)c2ccc(Br)cc2)nnc1-c1ccncc1 the results were CYP2C19 inhib 94*, CYP2C19 act 0.1, CYP2C9 act 0.2 and CYP2C9 inhib 85*.
Screening CCn1c(/N=C/c2c[nH]c3ccccc23)nc2ccccc21 returned CYP2C19 inhib 61*, CYP2C19 act 0.4, CYP2C9 act 0.1, CYP2C9 inhib 90* and Cav3 T inh -0.91.
`CCOc1ccc(C(=O)N/N=C/c2ccc(-c3ccc(S(=O)(=O)Nc4ncccn4)cc3)o2)cc1` gave CYP2C19 inhib 13, CYP2C19 act 0.9, CYP2C9 act 0.3, CYP2C9 inhib 72* and Cav3 T inh 0.8.
CCCC1=C(C(=O)OCC)C(c2c(C)nn(-c3ccccc3)c2Cl)C(C#N)=C(N)O1 (centres undefined) was read as CYP2C19 inhib 50*, CYP2C19 act 0.5, CYP2C9 act 0.5, CYP2C9 inhib 55* and Cav3 T inh -5*.
`COc1ccc(Cl)cc1NC(=O)CN(c1ccccc1)S(=O)(=O)N(C)C` gave CYP2C19 inhib 81*, CYP2C19 act 0.2, CYP2C9 act 1.4, CYP2C9 inhib -35 and Cav3 T inh -10*.
Screening COc1cccc(C2=CC(=O)CC(C)(C)C2)n1 returned Cav3 T inh -0.0036.
